Only some compounds are listed: those with a hit (about 4.7% of all), similar ones and a draw of the others.
D1 potentiator: enhances dopamine response at the human D1 receptor; P21728; HEK293 TREx D1 cells, calcium flux, dopamine EC20 potentiation; potentiation, % at 10 µM; 360,000 compounds, 0.036% hits; AID 504651; in the data active = potentiation above about 30%; note: 0% is about no effect
Target sequence (P21728 whole entry, looked up): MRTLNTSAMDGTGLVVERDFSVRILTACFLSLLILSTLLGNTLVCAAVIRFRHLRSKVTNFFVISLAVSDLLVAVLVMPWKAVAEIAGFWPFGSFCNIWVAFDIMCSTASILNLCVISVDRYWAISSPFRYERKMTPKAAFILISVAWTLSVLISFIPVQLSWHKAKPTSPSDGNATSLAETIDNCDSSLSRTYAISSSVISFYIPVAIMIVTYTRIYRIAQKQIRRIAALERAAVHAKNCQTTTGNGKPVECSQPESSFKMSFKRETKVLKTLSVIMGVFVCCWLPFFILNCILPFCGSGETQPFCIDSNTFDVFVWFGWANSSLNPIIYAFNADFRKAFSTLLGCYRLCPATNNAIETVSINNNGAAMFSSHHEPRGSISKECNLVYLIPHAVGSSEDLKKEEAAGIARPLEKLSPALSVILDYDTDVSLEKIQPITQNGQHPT
D1 antag: human D1 dopamine receptor antagonism | P21728 | HEK293 TREx D1 cells, calcium flux, dopamine EC80; hits give low values | activity change, negative = inhibition, % at 10 µM | 360,000 compounds, 3.2% hits | AID 504652; in the data active = activity change below about -30%; note: % is set by controls: 0 for no effect and ±100 for the full control effect
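Compound effects on dopamine-evoked calcium signalling were measured in tetracycline-induced HEK293 Trex D1 cells. Dopamine at EC80 followed a 180 s compound pre-read, and fluorescence was tracked kinetically for 180 s more.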
TRHR agonist: TRH receptor (human) agonism. TRHR cells, calcium flux fluo-8, FDSS agonist mode. 360,000 compounds, 0.18% hits. activation, % at 2 µM. P34981; note: 0% is about no effect
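Agonist-mode FDSS calcium read (Ex 480/Em 530, 1 s cycles) in 1536-well TRHR cells with fluo-8 dye, after 10-cycle baseline and 23 nL compound addition; TRH at EC20 (10 nM final) added afterwards for the enhancer phase.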
TRHR PAM: TRH receptor (human) allosteric enhancement | P34981 | AID 493056 | TRHR cells, fluo-8 calcium fluorescence, EC20 TRH enhancement | 360,000 compounds, 0.66% hits | enhancement, % at 2 µM; in the data active = enhancement above about 30%; note: 0% is about no effect
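TRHR-expressing cells loaded with fluo-8 calcium dye were read kinetically (ex 480/em 530) during compound addition, then stimulated with an EC20 of TRH (10 nM final). Enhancement of the Gq-mediated intracellular calcium response was scored.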
D1 agonist: activates the human D1 dopamine receptor; P21728; HEK293 T-REx D1 cells, calcium flux, agonist mode; activation, % at 2 µM; 360,000 compounds, 1% hits; note: 0% is about no effect
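Tetracycline-induced HEK293 TREx D1 cells, force-coupled to calcium signalling, were dye-loaded with a no-wash calcium kit. Compound was pin-added after a 10 s baseline. Fluorescence was read kinetically at 1 cycle/s for 180 s, with calcium rises flagged as agonism.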
* = called active by the depositor. Cut-off read from the data, not from the text of the source, unless noted: active = activation above about 30%; inactive = the rest.

What do the screens show for `CN(CCCC(=O)Nc1ccc(OC(F)F)cc1)S(=O)(=O)c1ccc(F)cc1`?
D1 potentiator: -13; D1 antag: 4; TRHR agonist: -2; TRHR PAM: 5; D1 agonist: 15

How did Cc1ccc(-c2nnc(Nc3cccc(Br)c3)c3ccccc23)cc1S(=O)(=O)N1CCCCC1 do in these assays?
D1 potentiator: -1; D1 antag: 8; TRHR agonist: 1; TRHR PAM: 2; D1 agonist: 3

What do the screens show for `Cc1ccc(C(=O)c2cn(Cc3ccccc3F)c3cc4c(cc3c2=O)OCO4)cc1`?
D1 potentiator: -5; D1 antag: -22; TRHR agonist: 0; TRHR PAM: 7; D1 agonist: 4

Results for Cc1ccc(C)c(N2CCN(C(=O)c3cccc(-n4c(C)nc5cccnc54)c3)CC2)c1 ?
D1 potentiator: -2; D1 antag: -21; TRHR agonist: 2; TRHR PAM: -6; D1 agonist: 15

Results for COc1ccc(NC(=O)CCCN(C)S(=O)(=O)c2ccc(C)cc2)cc1 ?
D1 potentiator: -9; D1 antag: -60*; TRHR agonist: 0; TRHR PAM: 0; D1 agonist: 4

Results for COc1cc2[nH]cc(C(=O)NCc3ccccc3)c(=O)c2cc1OC ?
D1 potentiator: -6; D1 antag: 1; TRHR agonist: 0; TRHR PAM: -4; D1 agonist: 3

How did O=C(COc1ccc2c3c(c(=O)oc2c1)CCCC3)NCCCN1CCOCC1 do in these assays?
D1 potentiator: -9; D1 antag: -30*; TRHR agonist: 0; TRHR PAM: 1; D1 agonist: 9

What do the screens show for `O=c1c(Cl)c(Cl)cnn1Cc1nnc(-c2ccccc2Br)o1`?
D1 potentiator: 19; D1 antag: -24; TRHR agonist: 1; TRHR PAM: 39*; D1 agonist: 236*

What do the screens show for `Nc1nc(CN2CCN(Cc3ccc4c(c3)OCO4)CC2)nc(Nc2ccccc2)n1`?
D1 potentiator: -10; D1 antag: -47*; TRHR agonist: -1; TRHR PAM: 10; D1 agonist: 2

How did NC(=O)C1CC(=O)N(c2ccc(OCc3ccc(Cl)cc3)cc2)C1 (stereo not drawn) do in these assays?
D1 potentiator: -6; D1 antag: -39*; TRHR agonist: 1; TRHR PAM: -2; D1 agonist: 18

Results for Cc1cc(C)cc(Oc2nc3c(c(=O)n(C)c(=O)n3C)n2Cc2ccc(F)cc2)c1 ?
D1 potentiator: -5; D1 antag: -5; TRHR agonist: -1; TRHR PAM: 9; D1 agonist: 1

Results for Cc1cc(C(=O)OCC(=O)NCc2cccs2)c2ccccc2n1 ?
D1 potentiator: -1; D1 antag: -31*; TRHR agonist: 0; TRHR PAM: 0; D1 agonist: 8

How did Cc1ccc(Cl)cc1-n1ncc2c(NCc3ccc(F)cc3)ncnc21 do in these assays?
D1 potentiator: 3; D1 antag: -61*; TRHR agonist: 17; TRHR PAM: -4; D1 agonist: 77*

What do the screens show for `COc1ccccc1N(C)S(=O)(=O)c1ccc(C(=O)Nc2ccc3nc(C)sc3c2)cc1`?
D1 potentiator: -1; D1 antag: -44*; TRHR agonist: 1; TRHR PAM: 2; D1 agonist: 9

Results for O=C(c1ccccc1Cl)N1CCc2ccccc2C1 ?
D1 potentiator: 0; D1 antag: -4; TRHR agonist: 0; TRHR PAM: -3; D1 agonist: 0

How did O=C(c1ccc2c(c1)OCO2)C1CCCN(C2CCN(CCc3ccccc3)CC2)C1 (stereo not drawn) do in these assays?
D1 potentiator: -5; D1 antag: -32*; TRHR agonist: 3; TRHR PAM: -5; D1 agonist: 16

Results for Cc1ccc(-c2nnc(SCC(=O)N3CCCC3)o2)cc1 ?
D1 potentiator: -2; D1 antag: 0; TRHR agonist: 0; TRHR PAM: -9; D1 agonist: 2

What do the screens show for `COC(=O)c1ccc(C(=O)OC)c(NC(=O)CN(C)Cc2cccc(Cl)c2Cl)c1`?
D1 potentiator: 9; D1 antag: 1; TRHR agonist: 0; TRHR PAM: 19; D1 agonist: 10

What do the screens show for `CC(=O)Nc1ccc(OCCC[n+]2ccccc2)cc1`?
D1 potentiator: -6; D1 antag: -2; TRHR agonist: 1; TRHR PAM: 2; D1 agonist: 1

Assay outcomes (PubChem BioAssay)
